Assay results taken from PubChem BioAssay (EPA / NIEHS).
Calls of active or inactive are those of the source. The calls were made as follows: active = hit-call score of the fitted dose curve at least 0.9, where 1 is the maximum; inactive = score below 0.9.

read-out: Collagen I, COL1A1 (gene 1277); assay: BSK_hDFCGF_CollagenI: BioMAP Diversity Plus: hDFCGF Assay for Collagen I Biomarker Activity (AID 2284250); settings: primary human foreskin fibroblasts
Experimental: BSK_hDFCGF is a cell-based, multiplexed-readout assay that uses foreskin fibroblast, a human skin primary cell, with measurements taken at 24 hours after chemical dosing in a 96-well plate.BSK_hDFCGF_CollagenI is an assay component measured in the BSK_hDFCGF assay. It measures Collagen I antibody related to regulation of gene protein expression using ELISA technology.Data from the assay component BSK_hDFCGF_CollagenI was analyzed at the endpoint, BSK_hDFCGF_CollagenI, in the positive analysis fitting direction relative to DMSO as the negative control and baseline of activity. Using a type of binding reporter, gain or loss-of-signal activity can be used to understand protein changes. To generalize the intended target to other relatable targets, this assay endpoint is annotated to the 'cell adhesion molecules' intended target family, where the subfamily is 'collagen'.
The levels of cell surface (or secreted, indicated by the prefix "s") biomarker endpoints were measured by ELISA. Overt cytotoxicity to cells in confluent adherent cultures (all systems other than the BT system) was assessed by measuring total protein levels using sulforhodamine B (SRB) staining in parallel cultures at the time of biomarker measurements, indicated as SRB endpoints. For proliferation assays for adherent cell types, individual cell types are cultured at sub-confluence and relative cell numbers quantified by SRB staining at time points optimized for each system (48 h: 3C and CASM3C systems; 72 h: BT and HDF3CGF systems; 96 h: SAg system). SRB was performed by staining cells with 0.1% SRB after fixation with 10% TCA and reading wells at 560 nm.Viability and proliferation of PBMC (T cells) was quantified by Alamar Blue reduction for the SAg and BT systems. For PBMC viability (referred to as PBMC Cytotoxicity within the assay endpoint names), cells were plated (75,000/well in a 96-well plate) and then chemical samples added for 1 h before addition of activators, SEB and TSST-1 (20 ng/mL final concentration each). Cells were incubated for 90 h. Then, Alamar Blue (20 uL/well) (Invitrogen, Cat DAL1100) was added for 6 h, and the plates were read with a fluorescence microplate reader at 546/580 nm (excitation/emission). For PBMC proliferation, cells were plated and activated as above but incubated for only 16 h prior to addition of Alamar Blue. Plates were read after 6 h.

| SMILES | outcome |
| --- | --- |
| c1ccc(OCCOc2ccccc2)cc1 | inactive |
| O=S(=O)(O)C(F)(F)C(F)(F)OC(F)(F)C(F)(F)F | inactive |
| CC(=O)c1ccc(C)cc1 | inactive |
| OCC(F)(OC(F)(F)C(F)(OC(F)(F)C(F)(F)C(F)(F)F)C(F)(F)F)C(F)(F)F (stereo not drawn) | inactive |
| CCn1cc(C(=O)O)c(=O)c2ccc(C)nc21 | inactive |
| C=C(F)C(=O)OC(C(F)(F)F)C(F)(F)F | inactive |
| CC(C)CCCC(C)(C)O | inactive |
| CCCCN(CCO)CCO | inactive |
| C=C(C)C(=O)OCCC(F)(F)C(F)(F)C(F)(F)C(F)(F)C(F)(F)C(F)(F)C(F)(F)C(F)(F)F | inactive |
| CC(C)(CO)CO | inactive |
| O=C(O)C(F)(F)OC(F)(F)C(F)(F)OC(F)(F)C(F)(F)C(F)(F)C(F)(F)F | inactive |
| O=C(O)C(F)(F)C(F)(F)C(F)(F)C(F)(F)C(F)(F)C(F)(F)C(F)(F)C(F)F | inactive |
| CCCO[Si](OCCC)(OCCC)OCCC | inactive |
